Data taken from PubChem BioAssay AID1159606 (Sanford-Burnham Center for Chemical Genomics, 2016).
The campaign covered roughly 360,000 compounds. About 7,300 (2%) were called active. This is one part of a sample in which actives are shown more often than they occur. Cut-off read from the data, not from the text of the source: active = inhibition above about 50%; inactive = the rest.

Test: inhibitors of TWEAK-Fn14 signaling, primary screen, luciferase reporter cells, uHTS (AID 1159606)
Conditions: TWEAK-stimulated Fn14 reporter cells, luciferase luminescence, 8 h; at 10 µM; hits give high values

inhibition, active:
CSc1nnc(NC(=O)c2nc(S(=O)(=O)Cc3ccc(C)cc3)ncc2Cl)s1 92%, CSc1ncnc2c1ncn2CC(=O)C1CCC2C3CCC4=CC(=O)CCC4(C)C3CCC12C (stereo unspecified) 105%, CN(C)c1ccnc2sc3c(=O)n(Cc4ccccc4)cnc3c12 69.3%, COCCCNC(=O)Cc1ccc(-n2c(C)nc3cccnc32)cc1 84.3%, COc1cccc(/C=C(/CC(=O)Nc2ccc(N3CCOCC3)cc2)c2nc3ccccc3s2)c1 62.8%, C/C=C(/C)C(=O)OC1Cc2c(ccc3ccc(=O)oc23)OC1(C)C (stereo unspecified) 94.7%, CCCOc1ccc(F)cc1-c1cc(C(=O)Nc2ccc(F)c(Cl)c2)[nH]n1 76.2%, Cc1ccc(S(=O)(=O)c2nc(NCCCn3ccnc3)sc2Cl)cc1 80.5%, Cc1cc(Cl)c(S(=O)(=O)Nc2ccc3c(c2)OCCO3)cc1OCC(N)=O 86.8%, COc1ccccc1C(=O)NC(=S)Nc1ccccc1N1CCCCC1 53.6%, Cc1ccc(Cc2c(-c3ccc(C)cc3)nc3c4ccccc4ccn23)cc1 57.1%, CCOc1ccc(C(=O)NC(=S)Nc2ccc(N3CCOCC3)c(Cl)c2)cc1[N+](=O)[O-] 62.8%, c1nnc2c3c4c(sc3ncn12)CCC4 58.9%

inhibition, inactive:
COC(=O)C(C)N(C#N)c1nc(C)nc(C)n1 (stereo unspecified) -3.55%, CS(=O)(=O)/C(C#N)=C/c1cccn1S(=O)(=O)c1ccc([N+](=O)[O-])cc1 -15.1%, Cn1ccc(=Nc2ccc(NC(=O)c3ccc(N=c4ccn(C)c5ccc([N+](=O)[O-])cc45)cc3)cc2)cc1 11.6%, CCN(CC)CCn1c(=S)[nH]c2ncccc2c1=O 11.7%, COC(=O)c1ccccc1NC(=O)CSc1n[nH]c(-c2ccncc2)n1 -4.67%, CCOc1cc(/C=N/NC(=O)c2ccncc2)cc(Br)c1O -8.09%, OC[C@@H]1CN(Cc2cccs2)C[C@H](n2cnc3c(NC4CCCC4)ncnc32)O1 3.36%, Clc1ccc(-c2nnc(SCc3nc4ccccc4s3)o2)cc1 -3.77%, Cc1cc(Br)cn2c(Cc3ccccc3C(F)(F)F)c(-c3ccc(Cl)cc3)nc12 26.9%, C=CCNc1nnc(SCC(=O)N2CCCCC2)c2ccccc12 16.3%, C=CCn1c(CNS(=O)(=O)c2ccc(Br)cc2)nnc1SC 8.19%, COCCNc1nc(NCc2ccc(NC(C)=O)cc2)c2sccc2n1 -3.75%, OC(c1ccccc1)(c1ccccc1)C1CCN(CCCOc2ccccc2)CC1 1.25%, CSc1ncccc1C(=O)Nc1ccc(C)cn1 1.24%, COc1ccc(Cl)cc1NC(=O)COC(=O)C(CC(C)C)N1C(=O)C2CC=CCC2C1=O (stereo unspecified) -4.03%, CC(C)C[C@H](CO)Nc1nc(N(C)c2cccc(Cl)c2)c2ncn(C(C)C)c2n1 -0.23%, CCc1ccc(C(CNc2nc(C(F)(F)F)nc3ccccc23)N(C)C)cc1 (stereo unspecified) 9.86%, COc1ccc(OC)c(CN2C(=O)CCC2(C)c2nnnn2Cc2ccccc2)c1 (stereo unspecified) -0.14%, CC(=O)Nc1ccc(S(=O)(=O)Nc2nc3n(n2)C(c2ccccc2)CC(=O)N3)cc1 (stereo unspecified) -1.82%, Cc1ccc(-c2nc3ccc(Br)cn3c2Cc2ccccc2C(F)(F)F)cc1 5.76%, COc1ccc(CNC(=O)COC(=O)CCS(=O)(=O)c2ccc(C)cc2)cc1OC -0.44%, CCOc1ccc(NS(=O)(=O)c2ccc(C(=O)NC3CCN(Cc4ccccc4)CC3)cc2)cc1 10.7%, CC(=O)Nc1ccc(C=CC(=O)c2ccc([N+](=O)[O-])cc2)cc1 5.86%, COc1ccc2c(c1)CC[C@@H]1[C@@H]2CC[C@]2(C)C(=O)CC[C@@H]12 -3.91%, COc1ccc(-c2noc(CNC(=O)C(C)Oc3ccccc3)n2)cc1 (stereo unspecified) -2.29%, COc1ccc(Cl)cc1S(=O)(=O)N1CCC(O)(c2ccc(Cl)cc2)CC1 -6.82%, Cc1ccc(-n2cc3ccc([N+](=O)[O-])cc3n2)cc1 39.8%, Cc1noc(C)c1C(=O)N(CC(=O)NC1CCCC1)Cc1ccccc1F -13.7%, O=C(NCc1ccc2c(c1)OCO2)c1cc([N+](=O)[O-])ccc1N1CCOCC1 9.16%, COCCN(C(=O)CC1CCCCC1)c1c(N)n(CC(C)C)c(=O)[nH]c1=O 19.1%, Fc1ccc2nc(-c3ccccc3)nc(SCc3nnc(-c4ccccc4)o3)c2c1 1.42%, CC1(C(=O)O)CCN1C(=O)/C=C/c1ccccc1 (stereo unspecified) 4.71%, O=C(NC1CCCCC1)n1c(=O)oc2cc(S(=O)(=O)N3CCCCC3)ccc21 -2.85%, CN1C(CC(=O)Nc2ccc(Br)cc2)c2ccccc2CC1(C)C (stereo unspecified) 12.1%, COc1cc(-c2n[nH]c(=S)n2Cc2ccccc2)cc(OC)c1OC -2.96%, COc1ccc(C(=O)CSc2n[nH]c(N)n2)cc1 -14.2%, FC(F)(F)Oc1ccc(-c2cn3cccnc3n2)cc1 -15.1%, CCCNC(=O)c1c(Cl)cnn1-c1ccc(C)cc1 -19.4%, Cc1cc2oc(C(=O)Nc3c(C)n(C)n(-c4ccccc4)c3=O)c(C)c2cc1Cl 4.85%, CN(C(=O)Nc1ccc(Cl)cc1)n1cnc2ccccc2c1=O 1.4%, CN(C)c1cccc(NC(=O)c2ccc(-c3ccc(F)c(F)c3)c3ccoc23)c1 -36.6%, O=C(Nc1ccc2c(c1)OCO2)C1CC1(Cl)Cl (stereo unspecified) -7.08%, CNC(=O)c1c(NC(NC(=O)c2ccco2)C(=O)c2ccc(Cl)cc2)sc2c1CCCC2 (stereo unspecified) -9.64%, Cc1cccc(NC(=O)Cn2cc(C(=O)c3ccco3)c3ccccc32)c1 -6.45%, CC1(C(=O)NNC(=S)NCC2CCCO2)CC1(Cl)Cl (stereo unspecified) 5.56%, CC1(C(=O)NS(=O)(=O)c2ccc(C#N)cc2)CCN1C(=O)c1ccc(C2CCCCC2)cc1 (stereo unspecified) 24.4%, CCN(CC(=O)Nc1ccccc1C(F)(F)F)C(=O)C1CCN(C(=O)Nc2ccccc2)CC1 4.09%, O=C(NCCC1=CCCCC1)c1ccc(-n2cncn2)cc1 -8.52%
